# Screening data as filed in PubChem BioAssay.
# The list is not random: actives were taken first. Their share in the collection is about 1.6%.
# KCNQ2 block: blocks the rat KCNQ2 potassium channel | B-score at 10 µM | AID 2156 | CHO-K1 KCNQ2, FluxOR thallium flux, 20 min; hits give low values | O88943 | 310,000 tested, 1.1% active;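 active = fluorescence ratio B-score at most minus 3 library SDs, with starting brightness B-score within 2 library SDs, cut at about -5.5 in these data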
# Target sequence (O88943 whole entry, looked up): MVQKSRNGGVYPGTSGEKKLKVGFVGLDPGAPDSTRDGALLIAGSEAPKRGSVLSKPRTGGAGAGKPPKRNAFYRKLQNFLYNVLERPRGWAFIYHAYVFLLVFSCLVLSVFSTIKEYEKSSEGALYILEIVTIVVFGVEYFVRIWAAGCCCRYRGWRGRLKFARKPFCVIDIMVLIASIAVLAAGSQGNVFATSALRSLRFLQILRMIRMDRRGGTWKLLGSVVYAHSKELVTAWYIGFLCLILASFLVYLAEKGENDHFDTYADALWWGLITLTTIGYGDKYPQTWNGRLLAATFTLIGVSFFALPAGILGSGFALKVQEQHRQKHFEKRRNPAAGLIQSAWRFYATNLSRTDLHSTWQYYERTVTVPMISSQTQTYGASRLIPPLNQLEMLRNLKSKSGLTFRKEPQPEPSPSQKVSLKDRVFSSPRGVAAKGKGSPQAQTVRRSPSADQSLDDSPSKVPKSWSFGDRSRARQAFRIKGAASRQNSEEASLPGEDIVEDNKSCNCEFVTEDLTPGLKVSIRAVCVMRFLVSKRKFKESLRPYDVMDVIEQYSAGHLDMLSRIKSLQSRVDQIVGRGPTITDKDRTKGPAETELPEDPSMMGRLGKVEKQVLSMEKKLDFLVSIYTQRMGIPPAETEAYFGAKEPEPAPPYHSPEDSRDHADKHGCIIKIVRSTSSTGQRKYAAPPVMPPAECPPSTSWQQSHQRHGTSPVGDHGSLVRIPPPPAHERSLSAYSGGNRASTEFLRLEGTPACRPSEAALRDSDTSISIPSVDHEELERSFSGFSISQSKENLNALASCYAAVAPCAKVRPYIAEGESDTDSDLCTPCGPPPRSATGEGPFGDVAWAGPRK
# KCNQ2 pot: enhances the rat KCNQ2 potassium channel; 310,000 tested, 0.54% active; AID 2239; CHO-K1 KCNQ2, FluxOR thallium flux fluorescence; hits give high values; B-score at 10 µM;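 active = fluorescence ratio B-score at least 3 SD of library B-scores, with initial fluorescence B-score within 3 of them, cut at about 5.3 in these data; same plate scores as AID 2156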;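 note: B-score of peak minus minimum over baseline fluorescence ratio after K+ and Tl+ stimulus; positive B-score means potentiation of KCNQ2 with more thallium influx and brighter signal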
# Kir21 confirm: confirmation of mouse Kir2.1 potassium channel inhibitors; Tl flux remaining, % of negative control (hits give low values), % at 10 µM; AID 2032; 2,300 tested, 41% active; Kir2.1-expressing cells, FluxOR thallium flux fluorescence; hits give low values; shares compounds with KCNQ2 pot;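 active = Primary-screen hit whose thallium flux fell at least 3 control SD below untreated wells in both duplicates, with normal baseline fluorescence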;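 note: 0% = blank wells without stimulus and 100% = stimulated no-compound controls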
# HEK293 ctr: counter-screen for Kir2.1 inhibitors: effect in parental HEK293 cells. FluxOR signal as % of negative control (100 = no effect), % at 10 µM. AID 2105. shares compounds with KCNQ2 pot. 2,300 tested, 19% active. FluxOR thallium flux fluorescence; 0% = unstimulated blank wells;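 active = dye signal at least 3 control SD above or below untreated wells in both duplicates, raw fluorescence within 3, either direction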;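 note: percent is based on the flux ratio of peak minus minimum fluorescence over baseline F0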
# CHO-K1 ctr: counter-screen for KCNQ2 potentiators: effect in parental CHO-K1 cells | shares compounds with KCNQ2 pot | FluxOR thallium flux fluorescence; zero = vehicle mean+3SD, 100% = vehicle-minus-blank window | activity increase over 3SD of controls, % at 10 µM | 1,200 tested, 43% active;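 active = signal rise of at least 3 SD above the untreated control mean, in both duplicate wells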;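 note: counter screen of KCNQ2 potentiator hits so any rise reflects channel-independent effects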
# KCNQ1 sel pot: human KCNQ1 counter-target activity of KCNQ2 potentiators; activation over 3SD threshold, % at 10 µM; shares compounds with KCNQ2 pot; 1,200 tested, 28% active; CHO KCNQ1 stable, FluxOR thallium flux fluorescence; beyond 3SD, as % of vehicle-control signal; AID 2283;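 active = fluorescence ratio rise of at least 3 SD of vehicle wells above their mean, in both replicate wells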;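 note: 0% = vehicle mean plus 3 SD and 100% = vehicle minus unstimulated blank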
# KCNQ2 pot confirm: confirmation of rat KCNQ2 potassium channel potentiators; shares compounds with KCNQ2 pot; CHO-KCNQ2 cells, FluxOR thallium flux fluorescence; potentiation, less the hit threshold, % at 10 µM; 1,200 tested, 68% active; AID 2287;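 active = fluorescence ratio rising 3 SD or more over the vehicle control mean in both replicates, plus primary screen hit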;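 note: peak minus minimum thallium fluorescence divided by baseline after K/Tl stimulus; 0% = vehicle mean plus 3 SD and 100% = vehicle minus unstimulated blank difference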
# Kir21 spec: selectivity of KCNQ2 potentiators: effect on mouse Kir2.1; shares compounds with KCNQ2 pot; HEK293 Kir2.1, FluxOR thallium flux fluorescence; activity over 3SD threshold, % at 10 µM; 1,200 tested, 2% active; AID 2345;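 active = fluorescence ratio rise of at least 3 SD above the vehicle-control mean, seen in both replicates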;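 note: 0% = vehicle mean plus 3 SD and 100% = vehicle minus no-stimulus blank window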
# KCNQ2 W236L pot: potentiates the retigabine-insensitive rat KCNQ2 W236L mutant channel; shares compounds with KCNQ2 pot; CHO KCNQ2-W236L, automated patch clamp current; current increase over 3SD of negative controls (%), hits give high values, % at 25 µM; 940 tested, 10% active; AID 2558;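 active = current increase at least 3 SD of the untreated controls above them in both duplicate recordings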
# * hit, by the source's call; i = inactive; . = not tested or not shown.
SMILES,KCNQ2 block,KCNQ2 pot,others
COc1ccc(S(=O)(=O)n2ccc(-c3ccc4c(c3)CCC(C)(C)O4)n2)cc1,i,8.2*,Kir21 confirm=i;HEK293 ctr=i;CHO-K1 ctr=3.8*;KCNQ1 sel pot=-18;KCNQ2 pot confirm=-10;Kir21 spec=-29
O=CNC(n1cnc2c(N3CCOCC3)ncnc21)C(Cl)(Cl)Cl (centres undefined),i,0.37,
CCc1ccc(S(=O)(=O)N2CCCC(N3CCN(c4ccc(OC)cc4)CC3)C2)cc1 (centres undefined),i,.,
Cn1cc(S(=O)(=O)N2CCN(c3cccc(C(F)(F)F)c3)CC2)c(=O)n(C)c1=O,i,.,
Cc1ccc(C(C)C)c(OCCCCN2CCNCC2)c1,i,0.18,Kir21 confirm=44%*;HEK293 ctr=i
CCCN(CC(=O)Nc1ccccc1C)C(=O)Cc1coc2cc(C)ccc12,i,.,
CC(C(=O)NCCCc1ccccc1)n1cccc1C(=O)c1ccccc1 (centres undefined),i,.,Kir21 confirm=64%*;HEK293 ctr=i
CC1CCN(C(=O)CN2C(=O)C(C)(C)Oc3ccc(C(=O)NC(C)C)cc32)CC1,i,1.2,
CC1CN(c2nc3ccccc3nc2SCC(=O)Nc2ccc(F)cc2)CC(C)O1 (centres undefined),i,.,
Cc1ccc(NC(=O)ON=C2CCCC2)cc1,i,0.22,
Fc1ccc(NC(=S)Nc2ccccc2N2CCOCC2)cc1Cl,i,.,Kir21 confirm=63%*;HEK293 ctr=134%*
CCOC(=O)N1CCC(n2c(SCC(=O)NCc3ccccc3)nc3ccccc3c2=O)CC1,i,.,
CCOC(=O)COc1nc2c(c(-c3ccco3)c1C#N)CCc1ccccc1-2,i,10*,Kir21 confirm=i;HEK293 ctr=i;CHO-K1 ctr=48*;KCNQ1 sel pot=84*;KCNQ2 pot confirm=-11;Kir21 spec=-28;KCNQ2 W236L pot=i
O=C(Nc1cccc(F)c1)c1ccc(Br)o1,i,0.43,
Cc1ccc(NC(=O)C(Cc2ccccc2)n2cccc2)cc1 (centres undefined),i,.,
Cc1ccc(SCC(=O)Nc2ccccc2N2CCOCC2)cc1,i,.,Kir21 confirm=48%*;HEK293 ctr=i
CCOc1ccc(OCCC(=O)N(CC)CC(=O)NCc2ccc(Cl)cc2)cc1,i,.,
N#Cc1ccc[n+](CC(=O)c2ccc(NC(=O)c3ccccc3)cc2)c1,i,0.91,
CCOC(=O)CN1C(=O)NC(C)(c2ccc(OC(F)F)cc2)C1=O (centres undefined),i,.,
O=C(CCc1cccc(Cl)c1)N1CCCC(Nc2ccccc2)C1 (centres undefined),-7*,-7,Kir21 confirm=70%*;HEK293 ctr=i
CCCCNc1c(-c2ccc(SC3CCCCC3)cc2)nc2ccccn12,i,.,
CCN(CC)CCCNC(=S)N1CCC(c2nc3ccccc3[nH]2)CC1,i,0.82,
Cc1ccc(N2CC(C(=O)N/N=C/c3c(F)cccc3Cl)CC2=O)cc1 (centres undefined),i,.,
COc1ccccc1CNC(=O)CCS(=O)(=O)c1ccc2c(c1)CC(C)N2C(=O)C1CC1 (centres undefined),i,.,
COCCN1CCN(C(=O)c2cc(COc3cncc(Cl)c3)on2)CC1,i,0.6,
SMILES,KCNQ2 block,KCNQ2 pot,others
COc1ccc(CC(=O)Nc2ccccc2N2CCCCC2)cc1OC,i,.,Kir21 confirm=i;HEK293 ctr=78%*
C/C(=N/O)c1no[n+]([O-])c1/C(C)=N\O,i,.,
Cc1cc(C)c(NC(=O)CC(C)(C)C)c(Cl)c1,i,25*,Kir21 confirm=i;HEK293 ctr=i;CHO-K1 ctr=-8;KCNQ1 sel pot=-28;KCNQ2 pot confirm=73*;Kir21 spec=-29;KCNQ2 W236L pot=i
COCCOC(=O)c1c(C)n(C)c2ccc(OC(=O)c3ccccc3F)cc12,i,.,
COc1cccc(CNc2ccc3[nH]c(=O)[nH]c3c2)c1OCc1ccccc1,i,7.9*,CHO-K1 ctr=32*;KCNQ1 sel pot=-21;KCNQ2 pot confirm=-6;Kir21 spec=-78
COc1ccc(NC(=O)[C@H](C)NC(=O)C2CCN(S(=O)(=O)c3ccc(C)cc3)CC2)cc1OC,i,0.02,
CCCCCCNC(=O)CC(c1ccccc1)c1cc(Br)ccc1O (centres undefined),i,29*,Kir21 confirm=i;HEK293 ctr=i;CHO-K1 ctr=-3;KCNQ1 sel pot=-28;KCNQ2 pot confirm=64*;Kir21 spec=-43;KCNQ2 W236L pot=i
COc1ccc(C2NC(=O)NC(c3ccccc3)=C2c2nc3ccccc3s2)cc1 (centres undefined),i,2,
FC(F)(F)c1nnc(Nc2ccc(Cl)cc2)s1,i,3.1,
CC(C)(C)n1nnnc1C(c1cccs1)N(Cc1ccccc1)Cc1cccnc1 (centres undefined),i,.,
CC1(C)CCc2cc(-c3ccn(S(=O)(=O)c4ccccc4Cl)n3)ccc2O1,i,19*,Kir21 confirm=i;HEK293 ctr=i;CHO-K1 ctr=4.6*;KCNQ1 sel pot=-9;KCNQ2 pot confirm=39*;Kir21 spec=-28;KCNQ2 W236L pot=3.0%*
COc1cccc(NC(=O)c2cc3ccccc3o/c2=N\O)c1,i,.,
CCNc1nc(NCC)n2c(SC(C(=O)Nc3cc(C)ccc3C)c3ccccc3)nnc2n1 (centres undefined),i,.,
O=C(C1CCCN(Cc2ccc(Br)cc2)C1)N1CCCCC1 (centres undefined),i,2.1,
O=C(CNC(=O)c1ccc2c(c1)OCCO2)N=Nc1c(O)[nH]c2ccccc12,i,0.33,
CCOC(=O)CCCNC(=O)CN1C(=O)NC(c2ccccc2)(c2ccccc2)C1=O,i,.,
CCCCN(CC(=O)NCCOC)C(=O)Cn1nnc2ccccc21,i,0.15,
COc1ccc(-c2csc3ncnc(N4CCN(S(=O)(=O)c5cccs5)CC4)c23)cc1,i,.,
Cc1ccc(CC(=O)NCC2CCCCC2)cc1,i,7.5*,Kir21 confirm=i;HEK293 ctr=i;CHO-K1 ctr=47*;KCNQ1 sel pot=-26;KCNQ2 pot confirm=-11;Kir21 spec=-23
S=c1nc(COc2ccccc2)[nH]c2ccccc12,i,20*,Kir21 confirm=i;HEK293 ctr=479%*;CHO-K1 ctr=1.8*;KCNQ1 sel pot=-11;KCNQ2 pot confirm=63*;Kir21 spec=-15;KCNQ2 W236L pot=i
Cc1ccc(Nc2nc(N)nc(CN3CCN(c4ccccc4)CC3)n2)cc1Cl,i,.,
CC(C)(C)c1csc(SCC(=O)Nc2ccc(Cl)cn2)n1,i,7*,Kir21 confirm=i;HEK293 ctr=i;CHO-K1 ctr=13*;KCNQ1 sel pot=10*;KCNQ2 pot confirm=5.0*;Kir21 spec=-46;KCNQ2 W236L pot=i
CCOC(=O)C1CCN(C(=O)c2cccc(Cl)c2)CC1,i,0.56,
C=CCn1c(=O)c2c(nc3n2CC(C)CN3CCc2ccccc2)n(C)c1=O (centres undefined),i,1.4,
